Screening data (PubChem)
Compounds with a hit are over-represented: about 3.3% of the library has one in this group of screens.
TbPYK inhibitor – qHTS of Trypanosoma Brucei Inhibitors | pyruvate kinase (Trypanosoma brucei), Q57TT1 | TbPYK enzyme, Kinase-Glo Plus ATP luminescence, 45 min | hit rate 0.12% among 410,000 | Potency, µM (series often up to 76.8 µM), for inactives: top-dose activity, negative = inhibition, most hits filed as inhibitors; further: on the % scale 0 is the no-effect control and ±100 the full control effect; nearly all actives have a fitted effect of over 50% in size
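Readout: single end-point luminescence (Kinase-Glo Plus, 10 min). Reaction conditions were TbPYK/substrate plus 130 uM ADP, 45 min at RT, pH 7.2 TEA buffer. No-enzyme wells served as controls, and data were normalized before concentration-response fitting.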
LmPK inhibitor – qHTS Assay for Inhibitors of Leishmania Mexicana Pyruvate Kinase (LmPK). purified LmPK, Kinase-Glo ATP luminescence, 1 h. Potency, µM (doses to about 57.5 µM), for inactives: at the highest dose activity change, negative = inhibition, actives largely listed as inhibitors. hit rate 0.37% among 290,000; further: on the % scale 0 is the no-effect control and ±100 the full control effect
Target sequence (Q27686 whole entry, looked up): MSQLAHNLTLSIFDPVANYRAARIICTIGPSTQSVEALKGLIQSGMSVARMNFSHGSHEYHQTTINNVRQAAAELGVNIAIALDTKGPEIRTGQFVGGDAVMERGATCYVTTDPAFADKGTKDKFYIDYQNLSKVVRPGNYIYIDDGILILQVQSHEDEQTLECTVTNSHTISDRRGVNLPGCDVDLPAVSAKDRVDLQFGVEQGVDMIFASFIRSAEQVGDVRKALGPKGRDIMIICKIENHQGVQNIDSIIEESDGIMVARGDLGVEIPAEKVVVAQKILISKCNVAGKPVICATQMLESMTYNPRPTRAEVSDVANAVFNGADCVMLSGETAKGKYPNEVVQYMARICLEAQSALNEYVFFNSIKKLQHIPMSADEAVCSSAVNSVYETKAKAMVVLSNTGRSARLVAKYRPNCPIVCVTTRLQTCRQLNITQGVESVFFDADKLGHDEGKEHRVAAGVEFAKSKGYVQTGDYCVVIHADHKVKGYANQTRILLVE
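qHTS format; LmPK 0.1 nM; substrates PEP 0.5 mM and ADP 0.1 mM. One-hour room-temperature incubation, then coupled luciferase luminescence; 0.5 nM enzyme wells mark activation.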
RE007 growth inh – qHTS Assay for Inhibitors of the HIV-1 protein Vpr; S. pombe RE007 Vpr strain, BacTiter-Glo ATP luminescence, 24 h; Potency, µM (highest dose often 92.2 µM), inactives show top-dose activity change, negative = less growth, usual class: inhibitors; hit rate 0.21% among 360,000; active means well fitted falling curve with a large enough effect; inconclusive means small, poorly fitted or top-dose-only effect; inactive means no such curve, though single readings can be large or run the other way; further: on the % scale 0 is the no-effect control and ±100 the full control effect; nearly all actives have a fitted effect of over 50% in size
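Fission yeast RE007 carrying one integrated HIV-1 vpr copy, seeded at OD 0.01 in PMG+AL medium with 23 nL pinned compound. Grown 24 h at 30 degrees; viability read by BacTiter-Glo luminescence after 5 min.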
SARS PLP yeast – qHTS of Yeast-based Assay for SARS-CoV PLP; AID 485353, 2010; Potency, µM (titrated, usually from 32.9 µM), inactives show at the top dose activity, positive = growth rescue, hits mostly activators; hit rate 0.19% among 330,000; S. cerevisiae expressing SARS-CoV PLpro, growth rescue; calls by dose curve; further: 0% is about no effect; nearly all actives have a fitted effect of over 55% in size
Sm TGR block – qHTS Assay for the Inhibitors of Schistosoma Mansoni Peroxiredoxins; Schistosoma mansoni thioredoxin glutathione reductase (TGR), Q962Y6; purified TGR, DTNB reduction, TNB absorbance 405 nm; Potency, µM (doses to about 114 µM), for the others: top-dose activity change, negative = inhibition, actives largely listed as inhibitors; hit rate 3% among 360,000; further: on the % scale 0 is the no-effect control and ±100 the full control effect; nearly all actives have a fitted effect of over 60% in size
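Kinetic colorimetric format: TGR-catalysed, NADPH-driven DTNB reduction monitored via TNB absorbance. Enzyme dispensed at 20 nM; compound exposure 15 min at room temperature before reaction start.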
NS1 function inh – qHTS Assay for Inhibitors of Influenza NS1 Protein Function. Potency, µM (series often up to 46.1 µM), inactives show at the highest dose activity, positive = more growth. hit rate 0.4% among 270,000. AID 2326, 2010; calls by dose curve; further: actives are rising curves; nearly all actives have a fitted effect of over 50% in size
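S. cerevisiae expressing influenza A NS1, grown in glucose, washed, then diluted 1:100 into pH 6.0 -URA galactose medium with 23 nl compound. Growth recovery read as OD600; NS1-free strain serves as control.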
* = called active by the depositor; ? = inconclusive; nt = no result given; [ ] = remark or other dose. Unless noted, the call rests on the fitted dose curve; in most records, active means well fitted curve in the direction sought with a large enough effect; inconclusive means small, poorly fitted or top-dose-only effect, or another doubt; inactive means no such curve, though single readings can be large; an effect the other way counts as inactive or inconclusive. Potency means the concentration at half of the fitted maximal effect.

SMILES	TbPYK inhibitor	LmPK inhibitor	RE007 growth inh	SARS PLP yeast	Sm TGR block	NS1 function inh
CSc1cccc(NC(=O)/C=C/c2ccco2)c1	-13%	2%	-25%	-6%	1.1µM*	nt
Cc1cc(=O)oc2c(OS(C)(=O)=O)c(OS(C)(=O)=O)ccc12	nt	nt	nt	nt	nt	0%
Cc1csc(NC(=O)c2cccn2C)n1	-24%	18µM*	-27%	-7%	1%	6%
COc1ccc(OC)c(S(=O)(=O)Nc2cc3c(cc2N2CCCC2)n(C)c(=O)c(=O)n3C)c1	?	-2%	-3%	0%	32µM*	7%
COc1ccc(CC(=O)Nc2ccc(N3CCCC3)c(C)c2)cc1	0%	2%	6%	-3%	50µM*	5%
Cc1ccccc1Oc1nc2c(c(=O)n(C)c(=O)n2C)n1Cc1ccc(Br)cc1	1%	nt	nt	nt	-3%	nt
Cc1ccccc1C(O)c1ccncc1 (configuration not stated)	-4%	4%	0%	-5%	-7%	9%
COc1ccc2cc1Oc1cc3c(cc1OC)CC[N+](C)(C)C3Cc1ccc(cc1)Oc1c(OC)c(OC)cc3c1C(C2)[N+](C)(C)CC3 (configuration not stated)	-17%	nt	nt	nt	nt	nt
CCOCCCNC(=O)c1ccc(-c2nc(CS(=O)(=O)c3ccccc3)c(C)o2)cc1	-6%	nt	nt	nt	?	nt
Cc1cccc(NC(=S)NC(=O)c2ccco2)c1C	-8%	-3%	-23%	1%	?	-1%
NCCSCCc1ccccc1	nt	nt	nt	nt	nt	1%
O=S(=O)(CCOc1ccccc1)c1nc2ccccc2[nH]1	6%	0%	0%	-3%	13µM*	2%
Cc1ccc2cc(CN(C(=O)c3ccco3)c3cccc(C)c3C)c(=O)[nH]c2c1	-32%	4%	19%	1%	13µM*	4%
OCc1ccc(O)c2ncccc12	-4%	1%	-13%	5%	22µM*	-77%
CC(C(=O)NC1C(=O)N2C(C(=O)O)=C(CSc3nnnn3C)CSC12)n1cc(Cl)cn1 (configuration not stated)	-6%	16%	3%	-1%	?	nt
C[C@H]1[C@H](NC(=O)/C(=N/OC(C)(C)C(=O)O)c2csc(N)n2)C(=O)N1S(=O)(=O)O (stereo in doubt)	0%[33.2 µM]	nt	nt	nt	nt	nt
CSc1cccc(NC(=O)N2CCN(c3cc(-c4noc(C)n4)ccc3C)CC2)c1	-3%	nt	nt	nt	7%	nt
Cc1nc(N)c(C#N)c(-c2ccccc2)c1C	-4%	5%	21%	-2%	-23%	-6%
CCc1cc2c(-c3ccccc3)cc(=O)oc2c2c1OCN(Cc1ccc(F)cc1)C2	-4%	nt	nt	nt	1%	nt
Cn1c(SCC(=O)c2ccc(-c3ccccc3)cc2)nnc1-c1ccco1	0%	1%	-5%	-11%	6.3µM*	-33%
CCN1CCN(c2cc3c(cc2F)c(=O)c(S(=O)(=O)c2ccc(OC)cc2)cn3CC)CC1	3%	nt	nt	nt	-4%	nt
COc1ccc(C(=O)Nc2ccc(S(=O)(=O)N3CCOCC3)cc2)cc1OC	1%	-3%	18%	-9%	8%	-11%
Cc1cccc(NC(=O)c2cc3c(n(-c4ccccc4)c2=O)CCCC3=O)n1	-3%	-2%	2%	0%	32µM*	-2%
Cc1ccc(C)c(NC(=S)Nc2cccc3cnccc23)c1	-4%	1%	?	-2%	?	-3%
CC(C)N(CCNS(=O)(=O)c1ccc(Cl)cc1)C(C)C	nt	0%	7%[3.69 µM]	-1%	0%	1%
SMILES	TbPYK inhibitor	LmPK inhibitor	RE007 growth inh	SARS PLP yeast	Sm TGR block	NS1 function inh
CC1CN(C(=O)c2ccc(COc3ccccc3Cl)o2)CC(C)O1 (configuration not stated)	4%	-2%	-25%	0%	-15%	-22%
Cc1cc(=S)cc(C)n1CCO	3%	-1%	-30%	16%	14µM*	2%
O=C1C=CC(=O)c2c(O)c(N3CCN(CCO)CC3)c(Cl)c(O)c21	?	nt	63µM*	nt	nt	nt
CC(=O)C1=C(O)C(=O)N(CCc2c[nH]c3ccccc23)C1c1ccco1 (configuration not stated)	3%	-3%	-1%	-2%	40µM*	3%
Cc1ccc(-c2cn3c(=S)[nH]nc3s2)cc1	?	2.2µM*	4%	-2%	-16%	-61%
CN1CCN(CCCNC(=O)Cn2c(-c3cccs3)cc3cc(Cl)ccc32)CC1	-2%	nt	nt	nt	-17%	nt
COC(=O)CC[C@@H](C)C1CC[C@H]2[C@H]3CC[C@H]4C[C@@H]5CCC4(C)[C@@]3(O5)[C@@H](Br)[C@@H](Br)[C@@]12C (some centres not stated)	nt	nt	nt	nt	nt	3%
COc1ccc(NC(=O)c2ccc(-c3nc(CSc4ccc(C)cc4)c(C)o3)cc2)cc1Cl	1%	nt	nt	nt	-7%	nt
O=C(CN1CCCCCC1)Nc1ccc(Cl)cn1	-10%	-1%	0%	4%	40µM*	5%
CC(C)(C)c1ccc(-n2nc(C#N)c(Cl)cc2=O)cc1	-6%	1%	?	-24%	8.9µM*	nt
Cc1ccc(Nc2sc(C(=O)c3ccccc3)c(N)c2C(N)=O)cc1	-16%	nt	nt	nt	50µM*	nt
COc1cccc(CCNC(=O)CC2C(=O)NCCN2Cc2ccc(C)o2)c1 (configuration not stated)	7%	14%	6%	4%	50µM*	-9%
CCOC(=O)C(=CNc1ccc(Cl)cn1)C(=O)OCC	0%	-7%	10%	1%	5%	5%
Cc1ccc(-c2nc3ccccc3[nH]2)s1	?	16µM*	20µM*	-28%	-33%	-89%
Cc1ccc(O)c(NC(=O)CCSc2nc(-c3ccco3)cc(C(F)(F)F)n2)c1	-9%	nt	nt	nt	1%	nt
CCCc1nc2cc3c(cc2[nH]1)n(C)c(=O)n3C	-1%	5%	-11%	-2%	22µM*	4%
O=C(/C=C/c1ccccc1)N(Cc1ccc(Cl)cc1)C1CCS(=O)(=O)C1 (configuration not stated)	-3%	-3%	4%	0%	0%	-6%
O=C(CSc1nc2ccccc2s1)Nc1cc(S(=O)(=O)N2CCOCC2)ccc1O	?	7%	15%	13µM*	-4%	2%
O=c1c2ccccc2nc(-c2ccc(Cl)cc2)n1CCCCOc1ccc(F)cc1	1%	nt	nt	nt	-3%	nt
CC(C)COC(=O)c1cc(-c2ccc(/C=N/n3cnnc3)o2)ccc1Cl	3%	2%	-19%	2%	22µM*	1%
CC(Nc1ccc(-c2nc(-c3ccccn3)no2)cc1[N+](=O)[O-])c1ccccc1 (configuration not stated)	-5%	nt	nt	nt	-11%	nt
CC(C)c1nc2oc3c(=O)[nH]cnc3c2c2c1CCC2	-5%	4%	19%	1%	9%	-3%
CC(=O)c1ccc(NC(=O)C2C3C=CC(O3)C2C(=O)O)cc1 (configuration not stated)	2%	-2%	7%	-3%	-6%	0%
Cc1occc1-c1n[nH]c(=S)n1C	?	-1%	8%	-1%	10%	6%
